According to PubChem BioAssay (NCATS):
Inconclusive results are not listed. Calls of active or inactive are those of the source. Unless noted, calls follow the shape of the dose curve; as a rule, active = well fitted curve in either direction with a large enough effect (not every such curve was filed as active); inconclusive = small, poorly fitted or top-dose-only effect, or another doubt; inactive = flat fitted curve, though single readings scatter.

Assays:
[1] = target: Lysosomal acid glucosylceramidase (Homo sapiens) (UniProt P04062); assay: Glucocerebrosidase-p2 (AID 348; in the data active = potency below about 10 µM; also: potency is read from the fitted curve at half-maximal effect); conditions: purified GBA, blue fluorogenic substrate, 40 min
Chain of Lysosomal acid glucosylceramidase (Homo sapiens) (P04062 whole entry, looked up): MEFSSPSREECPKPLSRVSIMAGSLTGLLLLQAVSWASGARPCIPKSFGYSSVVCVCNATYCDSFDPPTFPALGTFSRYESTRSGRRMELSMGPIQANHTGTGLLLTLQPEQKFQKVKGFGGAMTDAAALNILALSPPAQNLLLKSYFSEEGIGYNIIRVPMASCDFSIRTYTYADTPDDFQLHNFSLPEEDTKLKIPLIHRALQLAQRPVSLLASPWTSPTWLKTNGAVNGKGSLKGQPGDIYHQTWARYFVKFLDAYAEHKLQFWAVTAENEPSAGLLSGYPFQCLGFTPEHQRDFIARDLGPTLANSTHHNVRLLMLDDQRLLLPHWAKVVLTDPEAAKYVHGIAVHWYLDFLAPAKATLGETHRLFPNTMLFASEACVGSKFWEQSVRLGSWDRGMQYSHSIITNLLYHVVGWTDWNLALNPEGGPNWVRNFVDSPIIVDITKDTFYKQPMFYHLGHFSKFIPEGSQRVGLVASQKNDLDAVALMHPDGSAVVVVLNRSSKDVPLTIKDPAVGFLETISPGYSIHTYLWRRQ
Outline: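 Compounds titrated from 0.6 nM upwards against 0.2 nM enzyme in pH 5.9 citric acid/KH2PO4, taurocholate, tween-20; blue fluorogenic substrate 80 uM, 40 min room temperature, stopped and read Ex 365/Em 440 for AC50.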

[2] = AP1 Signaling Pathway (AID 357); conditions: ME-180 (cervical carcinoma) AP-1-bla reporter, EGF-induced, beta-lactamase ratio, 5 h; at 7.69 µM (top of the series) unless noted;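 also: ME-180 reporter cells stimulated with EGF at its EC50 level; % is scaled to controls: 0 for no effect and ±100 for the full control effect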
Outline: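 Read-out was the 460nm/530nm emission ratio (excitation 405nm) after CCF4 loading for 2.5 hours at room temperature. Cells carried an AP-1-driven beta-lactamase reporter, were stimulated with EC50 EGF plus compound for 5 hours, and AC50 values came from titrations.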

[3] = target: Cytochrome P450 1A2 (Homo sapiens) (UniProt P05177); assay: p450-cyp1a2 (AID 410; calls by dose curve; also: potency is read from the fitted curve at half-maximal effect;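 as to activity change, negative = inhibition: -100% = full effect of reference inhibitor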); conditions: recombinant CYP1A2, luciferin-ME demethylation, luminescence; series mostly up to 11.4 µM
Chain of Cytochrome P450 1A2 (Homo sapiens) (P05177 whole entry, looked up): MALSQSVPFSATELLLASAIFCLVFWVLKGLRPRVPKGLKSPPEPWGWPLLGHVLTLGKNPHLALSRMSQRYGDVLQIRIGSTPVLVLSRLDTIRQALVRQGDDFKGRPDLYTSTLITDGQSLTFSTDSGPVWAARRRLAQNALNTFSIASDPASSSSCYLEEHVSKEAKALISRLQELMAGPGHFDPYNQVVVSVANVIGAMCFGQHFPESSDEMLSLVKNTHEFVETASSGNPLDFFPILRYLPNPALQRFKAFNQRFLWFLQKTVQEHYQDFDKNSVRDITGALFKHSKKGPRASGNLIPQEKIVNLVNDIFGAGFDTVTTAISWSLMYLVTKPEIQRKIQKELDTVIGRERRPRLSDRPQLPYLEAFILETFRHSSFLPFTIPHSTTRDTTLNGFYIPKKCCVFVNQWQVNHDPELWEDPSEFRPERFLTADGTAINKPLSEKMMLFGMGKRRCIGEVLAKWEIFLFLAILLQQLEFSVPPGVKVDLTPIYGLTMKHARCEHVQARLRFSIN
Outline: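 20nM CYP1A2 with 100uM Luciferin-ME (at Km) in 100mM KPO4; compound preincubated 10 min, NADPH regeneration added, 60 min at room temperature. Luciferin quantified by luminescence after detection reagent; normalized to 57 uM furafylline.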

[4] = NFAT Signaling Pathway (AID 444); conditions: Jurkat NFAT-bla M1, carbachol, beta-lactamase ratio, 5 h; at 7.69 µM (top of the series) unless noted;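 also: carbachol stimulus at about its EC50 of 1 µM final; % is scaled to controls: 0 for no effect and ±100 for the full control effect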
Outline: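 Jurkat cells with NFAT-driven β-lactamase reporter and co-expressed M1 receptor, stimulated with carbachol (final 1 uM, ~EC50), compound titration, 5 h at 37 °C. CCF4 loaded 1 h at RT; 460/530 nm ratio gave %activity and AC50.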

[5] = target: Glucocorticoid receptor (Homo sapiens) (UniProt P04150); assay: GR-GFP Redistribution (AID 450;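 active = compounds whose dose series gives a full or clear partial fitted curve of increased nuclear translocation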; also: potency is read from the fitted curve at half-maximal effect); conditions: U2OS GR-GFP nuclear translocation, laser cytometry, 2 h
Chain of Glucocorticoid receptor (Homo sapiens) (P04150 whole entry, looked up, the tested form may be a part): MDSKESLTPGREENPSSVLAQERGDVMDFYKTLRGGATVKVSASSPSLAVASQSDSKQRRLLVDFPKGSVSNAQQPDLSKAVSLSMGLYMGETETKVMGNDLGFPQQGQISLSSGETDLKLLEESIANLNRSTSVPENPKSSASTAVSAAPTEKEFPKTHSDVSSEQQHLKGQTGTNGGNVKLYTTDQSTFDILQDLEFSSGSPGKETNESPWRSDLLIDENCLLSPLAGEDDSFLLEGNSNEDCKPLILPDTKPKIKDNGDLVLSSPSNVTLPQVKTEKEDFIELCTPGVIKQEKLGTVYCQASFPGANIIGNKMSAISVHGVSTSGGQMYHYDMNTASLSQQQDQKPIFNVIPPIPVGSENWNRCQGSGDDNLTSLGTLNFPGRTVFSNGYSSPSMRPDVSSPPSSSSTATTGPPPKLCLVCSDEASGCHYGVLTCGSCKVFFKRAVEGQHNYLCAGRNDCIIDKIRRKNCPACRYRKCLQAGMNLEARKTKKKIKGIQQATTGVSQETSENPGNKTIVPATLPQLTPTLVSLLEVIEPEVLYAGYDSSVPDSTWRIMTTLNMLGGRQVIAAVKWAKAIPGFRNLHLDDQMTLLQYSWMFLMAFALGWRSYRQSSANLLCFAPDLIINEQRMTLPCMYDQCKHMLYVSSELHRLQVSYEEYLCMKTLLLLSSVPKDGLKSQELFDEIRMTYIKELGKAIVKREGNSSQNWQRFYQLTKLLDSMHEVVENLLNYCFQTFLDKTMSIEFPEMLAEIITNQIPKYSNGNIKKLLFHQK

[6] = target: Glucocorticoid receptor (Homo sapiens) (UniProt P04150); assay: GR-EFC Redistribution (AID 451; calls by dose curve; also: potency is read from the fitted curve at half-maximal effect); conditions: CHO-K1 GR-EFC translocation, beta-gal luminescence, 2 h
Outline: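 CHO-K1 cells expressing nuclear EA and GR-ED fragments of b-gal; compounds titrated up to 46 uM final, 2 h at 37 C. GR nuclear translocation read as complemented b-gal luminescence after 1 h RT detection.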

[7] = target: Mitogen-activated protein kinase 10 (Mus musculus) (UniProt Q61831); assay: JNK3 AlphaScreen Assay (AID 530); conditions: JNK3 lysate, c-Jun phosphorylation; series mostly up to 11.4 µM;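 also: kinase came from lysate of stimulated human HepG2 cells; signal reports phosphorylation of biotinylated GST-cJun 1-79 at Ser73 with 10 µM ATP; % is scaled to controls: 0 for no effect and ±100 for the full control effect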
Outline: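 Pre-activated (IL-1β/TNFα) JNK3 in HepG2 lysates phosphorylates biotin-GST-cJun(1-79), 10 uM ATP; anti-phospho-cJun(Ser73) AlphaScreen read at room temperature, pH 7.6 Tris buffer. Compounds pre-incubated 15 min as titrations.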

[8] = target: 3',5'-cyclic-AMP phosphodiesterase 4B (Homo sapiens) (UniProt Q07343); assay: qHTS Assay for Inhibitors of PDE-IV (AID 607; active = well fitted activation curve with a large enough effect in the main read-out, with a control signal flat, not every such curve was filed as active; also: % of control where 0% means no effect); conditions: HEK293 ACTOne CNG channel cells, membrane potential fluorescence; series mostly up to 22.9 µM
Chain of 3',5'-cyclic-AMP phosphodiesterase 4B (Homo sapiens) (Q07343 whole entry, looked up): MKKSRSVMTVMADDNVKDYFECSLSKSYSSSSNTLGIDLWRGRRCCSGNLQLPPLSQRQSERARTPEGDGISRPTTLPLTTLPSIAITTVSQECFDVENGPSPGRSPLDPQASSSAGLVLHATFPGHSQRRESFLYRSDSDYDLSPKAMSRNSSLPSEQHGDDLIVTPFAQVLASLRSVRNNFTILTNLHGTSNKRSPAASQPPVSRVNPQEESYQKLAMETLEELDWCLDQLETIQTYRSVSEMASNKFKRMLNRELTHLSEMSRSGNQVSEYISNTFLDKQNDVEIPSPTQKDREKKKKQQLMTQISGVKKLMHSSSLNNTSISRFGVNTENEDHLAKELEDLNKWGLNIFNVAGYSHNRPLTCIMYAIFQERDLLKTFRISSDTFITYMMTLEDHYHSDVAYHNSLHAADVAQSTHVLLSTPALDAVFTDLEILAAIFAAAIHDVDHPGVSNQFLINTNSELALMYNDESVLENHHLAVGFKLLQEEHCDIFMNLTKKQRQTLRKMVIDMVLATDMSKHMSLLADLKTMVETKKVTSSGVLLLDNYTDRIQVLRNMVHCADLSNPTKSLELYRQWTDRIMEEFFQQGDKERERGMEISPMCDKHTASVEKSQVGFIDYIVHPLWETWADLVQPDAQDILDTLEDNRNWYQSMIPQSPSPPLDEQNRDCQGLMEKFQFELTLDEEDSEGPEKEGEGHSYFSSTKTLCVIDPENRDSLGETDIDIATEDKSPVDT
Outline: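 ACTOne HEK293 cells carry a modified cAMP-gated CNG channel and express endogenous PDE4; plated 1000 cells/well, compounds up to 22.9 uM final. Membrane-potential dye fluorescence (ex 535/em 590) was read; parental cells received 10 uM forskolin + 100 uM RO 20-1724.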

[9] = target: Cytochrome P450 3A4 (Homo sapiens) (UniProt P08684); assay: qHTS Assay for Activators of Cytochrome P450 3A4 (AID 885; active = well fitted curve in the direction sought with a large enough effect; an effect the other way counts as inactive or inconclusive; also: nearly all actives have a fitted effect of over 65% in size); conditions: recombinant CYP3A4, Luciferin-PPXE luminescence, 60 min; series mostly up to 11.4 µM
Chain of Cytochrome P450 3A4 (Homo sapiens) (P08684 whole entry, looked up): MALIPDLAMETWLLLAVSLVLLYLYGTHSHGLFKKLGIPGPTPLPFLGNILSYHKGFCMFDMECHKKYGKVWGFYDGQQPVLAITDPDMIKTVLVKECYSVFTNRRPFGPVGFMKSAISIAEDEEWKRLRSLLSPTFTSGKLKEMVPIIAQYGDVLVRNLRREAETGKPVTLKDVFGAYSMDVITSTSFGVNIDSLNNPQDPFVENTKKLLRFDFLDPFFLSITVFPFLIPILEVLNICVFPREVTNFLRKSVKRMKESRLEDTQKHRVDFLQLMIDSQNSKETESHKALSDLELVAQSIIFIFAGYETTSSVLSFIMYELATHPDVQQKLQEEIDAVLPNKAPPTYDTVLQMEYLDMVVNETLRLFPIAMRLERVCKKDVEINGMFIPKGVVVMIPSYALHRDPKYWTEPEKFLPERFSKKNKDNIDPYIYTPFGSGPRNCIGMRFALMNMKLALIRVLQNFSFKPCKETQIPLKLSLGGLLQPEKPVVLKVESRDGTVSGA
Outline: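 20nM CYP3A4 + 25uM Luciferin-PPXE (=KM), 200mM KPO4; cpd 10 min RT; NADPH regen, 60 min RT; stop w/ detection buffer, 20 min; luminescence. Normalized to 57 uM ketoconazole.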

[10] = target: Cytochrome P450 2C19 (Homo sapiens) (UniProt P33261); assay: qHTS Assay for Inhibitors and Substrates of Cytochrome P450 2C19 (AID 899; active = well fitted curve in the direction sought with a large enough effect; an effect the other way counts as inactive or inconclusive; also: nearly all actives have a fitted effect of over 60% in size; also: potency is read from the fitted curve at half-maximal effect); conditions: recombinant CYP2C19, luciferin-H EGE luminescence; series mostly up to 11.4 µM
Chain of Cytochrome P450 2C19 (Homo sapiens) (P33261 whole entry, looked up): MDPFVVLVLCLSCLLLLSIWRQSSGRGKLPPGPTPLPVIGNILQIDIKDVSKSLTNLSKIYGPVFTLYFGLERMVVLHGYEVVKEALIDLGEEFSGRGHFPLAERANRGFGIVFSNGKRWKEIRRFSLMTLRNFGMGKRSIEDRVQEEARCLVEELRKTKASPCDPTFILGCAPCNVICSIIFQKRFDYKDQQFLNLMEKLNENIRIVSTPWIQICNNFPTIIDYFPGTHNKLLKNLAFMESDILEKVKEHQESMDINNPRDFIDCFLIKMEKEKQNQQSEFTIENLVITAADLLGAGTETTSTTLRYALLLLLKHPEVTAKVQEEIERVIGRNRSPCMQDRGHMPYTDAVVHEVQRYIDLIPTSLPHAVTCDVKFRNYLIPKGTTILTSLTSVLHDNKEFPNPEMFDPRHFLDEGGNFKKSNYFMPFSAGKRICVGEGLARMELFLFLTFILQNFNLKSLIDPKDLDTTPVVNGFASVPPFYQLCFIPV
Outline: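 5 nM human CYP2C19 with 10uM Luciferin-H EGE (at KM) in 50mM KPO4, compound preincubated 10 min at 37C, then NADPH regeneration for 60 min at 37C. Luciferin read by luminescence after detection reagent; normalized to 57uM ketoconazole as full inhibition.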

[11] = target: Cytochrome P450 2C9 (Homo sapiens) (UniProt P11712); assay: qHTS Assay for Inhibitors and Substrates of Cytochrome P450 2C9 (AID 883; active = well fitted curve in the direction sought with a large enough effect; an effect the other way counts as inactive or inconclusive; also: potency is read from the fitted curve at half-maximal effect; nearly all actives have a fitted effect of over 60% in size); conditions: recombinant CYP2C9, luciferin-H luminescence, 60 min; series mostly up to 11.4 µM
Chain of Cytochrome P450 2C9 (Homo sapiens) (P11712 whole entry, looked up): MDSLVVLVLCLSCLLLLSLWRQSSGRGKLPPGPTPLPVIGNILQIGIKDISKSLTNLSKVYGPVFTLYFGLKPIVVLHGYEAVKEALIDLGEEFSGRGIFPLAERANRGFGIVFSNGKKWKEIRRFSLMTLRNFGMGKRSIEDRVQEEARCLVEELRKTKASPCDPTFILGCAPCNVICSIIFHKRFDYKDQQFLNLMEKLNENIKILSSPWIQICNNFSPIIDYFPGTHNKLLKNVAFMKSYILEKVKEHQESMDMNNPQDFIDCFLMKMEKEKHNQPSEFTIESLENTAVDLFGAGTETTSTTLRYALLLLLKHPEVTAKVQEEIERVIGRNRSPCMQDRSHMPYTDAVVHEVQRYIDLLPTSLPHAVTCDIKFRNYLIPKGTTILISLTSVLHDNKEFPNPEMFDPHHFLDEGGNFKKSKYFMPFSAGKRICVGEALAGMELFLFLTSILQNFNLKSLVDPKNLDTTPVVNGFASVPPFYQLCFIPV
Outline: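 Human CYP2C9 (10nM) with Luciferin-H at 100uM (its KM) in 25mM KPO4; compound preincubated 10 min at 37C, then NADPH regeneration for 60 min at 37C. Luciferin read by luminescence after detection reagent; normalized to 57uM sulphaphenazole as full inhibition.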

[12] = target: Cytochrome P450 3A4 (Homo sapiens) (UniProt P08684); assay: qHTS Assay for Inhibitors and Substrates of Cytochrome P450 3A4 (AID 884; active = well fitted curve in the direction sought with a large enough effect; an effect the other way counts as inactive or inconclusive; also: potency is read from the fitted curve at half-maximal effect; nearly all actives have a fitted effect of over 50% in size); conditions: recombinant CYP3A4, Luciferin-PPXE luminescence; series mostly up to 57.1 µM
Outline: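 20 nM human CYP3A4 with 25 uM Luciferin-PPXE (at KM) in 200 mM KPO4, preincubated 10 min with compound; NADPH regeneration started a 60 min RT reaction. Luciferin detected by luminescence, normalized to 57 uM ketoconazole as full inhibition.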

CC(C)(N)CO[C@H]1C[C@H]2CC[C@@]1(C)C2(C)C
inactive: Potency [1] > 11.4 µM | activity change, negative = inhibition [2] 4.93% | Potency [3] | activity change, negative = inhibition [4] 3.38% | Potency [5] > 46 µM | Potency [6] > 9.22 µM | Potency [7] | Potency [8]

CC(C)(C)c1ccc(NS(=O)(=O)c2ccc(N)cc2)cc1
active: Potency [3] 3.16 µM | Potency [10] 0.398 µM
inactive: Potency [1] > 11.4 µM | activity change, negative = inhibition [2] 3% | activity change, negative = inhibition [4] -2.46% | Potency [5] > 46 µM | Potency [6] > 9.22 µM | Potency [7] | Potency [8] | Potency [9]

NCCSc1nc2ccccc2s1
active: Potency [3] 0.316 µM | Potency [11] 1.58 µM | Potency [12] 3.16 µM
inactive: Potency [1] > 11.4 µM | activity change, negative = inhibition [2] 1.91% | activity change, negative = inhibition [4] 7.28% | Potency [5] > 46 µM | Potency [6] > 9.22 µM | Potency [7] | Potency [8]

Cc1nc2cnc(N3CCNCC3)nc2n(-c2ccccc2)c1=O
inactive: Potency [1] > 11.4 µM | activity change, negative = inhibition [2] -4.43% | activity change, negative = inhibition [4] 1.83% | Potency [5] > 9.22 µM | Potency [6] > 46 µM | Potency [7] | Potency [8] | Potency [9]
active: Potency [3] 10 µM

N[C@@](CCc1ccccc1)(C(=O)O)c1ccccc1
inactive: Potency [1] > 11.4 µM | activity change, negative = inhibition [2] 4.96% | Potency [3] | activity change, negative = inhibition [4] 3.42% | Potency [5] > 46 µM | Potency [6] > 9.22 µM | Potency [7] | Potency [8]

O=C(O)c1ccccc1-c1ccccc1C(=O)Nc1ccc2c(c1)Cc1cc(F)ccc1-2
active: Potency [3] 3.98 µM | Potency [11] 2.51 µM
inactive: Potency [1] > 11.4 µM | activity change, negative = inhibition [2] -17.3% | activity change, negative = inhibition [4] -16.2% | Potency [5] > 46 µM | Potency [6] > 9.22 µM | Potency [7] | Potency [8]

Nc1ccn([C@H]2O[C@@H](COP(=O)(O)O)[C@@H](O)[C@H]2O)c(=O)n1
inactive: Potency [1] > 11.4 µM | activity change, negative = inhibition [2] 5.49% | Potency [3] | activity change, negative = inhibition [4] 12.4% | Potency [5] > 46 µM | Potency [6] > 9.22 µM | Potency [7] | Potency [8] | Potency [10]

ON(CCc1ccncc1)Cc1ccccc1
active: Potency [3] 1 µM | Potency [11] 3.98 µM | Potency [10] 0.316 µM
inactive: Potency [1] > 11.4 µM | activity change, negative = inhibition [2] -5.59% | activity change, negative = inhibition [4] 9.66% | Potency [5] > 46 µM | Potency [6] > 9.22 µM | Potency [7] | Potency [8] | Potency [9]

Nc1ccc(S(=O)(=O)NCc2nccs2)cc1
inactive: Potency [1] > 11.4 µM | activity change, negative = inhibition [2] -6.48% | activity change, negative = inhibition [3] -10.5% [at 2.29 µM] | activity change, negative = inhibition [4] 7.98% | Potency [5] > 46 µM | Potency [6] > 9.22 µM | Potency [7] | Potency [8]
active: Potency [10] 0.0794 µM

O=C(O)[C@@H](O)[C@@H](O)[C@@H](O)[C@@H](O)c1nc2ccccc2s1
active: Potency [3] 3.98 µM | Potency [10] 3.16 µM
inactive: Potency [1] > 11.4 µM | activity change, negative = inhibition [2] 11.6% | activity change, negative = inhibition [4] -1.53% | Potency [5] > 46 µM | Potency [6] > 9.22 µM | Potency [7] | Potency [8]

Oc1ccc(Cn2c(-c3ccc(O)cc3)nc3ccccc32)cc1
inactive: Potency [1] > 11.4 µM | activity change, negative = inhibition [2] 0.507% | Potency [3] | activity change, negative = inhibition [4] 20.6% | Potency [5] > 46 µM | Potency [6] > 9.22 µM | Potency [7] | Potency [8]

CC(C)CSC[C@@H]1O[C@H](n2cnc3c(N)nccc32)[C@H](O)[C@@H]1O
inactive: Potency [1] > 11.4 µM | activity change, negative = inhibition [2] 4.75% | Potency [3] | activity change, negative = inhibition [4] 12.1% | Potency [5] > 46 µM | Potency [6] > 9.22 µM | Potency [7] | Potency [8]

O=C(NNS(=O)(=O)c1ccccc1)c1cccnc1
inactive: Potency [1] > 11.4 µM | activity change, negative = inhibition [2] 16.3% | activity change, negative = inhibition [3] 2.2% [at 2.29 µM] | activity change, negative = inhibition [4] 7.27% | Potency [5] > 46 µM | Potency [6] > 9.22 µM | Potency [7] | Potency [8] | Potency [9]

c1ccc([C@H](c2cccc3c2ccc2ccccc23)[C@H](c2ccccc2)c2cccc3c2ccc2ccccc23)cc1
inactive: Potency [1] > 11.4 µM | activity change, negative = inhibition [2] 15.9% | Potency [3] | activity change, negative = inhibition [4] -0.573% | Potency [5] > 46 µM | Potency [6] > 9.22 µM | Potency [7] | Potency [8]

O=C(O)CSc1nc2ccccc2[nH]1
inactive: Potency [1] > 11.4 µM | activity change, negative = inhibition [2] 3.97% | Potency [3] | activity change, negative = inhibition [4] -2.37% | Potency [5] > 46 µM | Potency [6] > 9.22 µM | Potency [7] | Potency [8]

O=C(O)CCc1c2ccc(=O)c(O)c-2oc2c(O)c(O)ccc12
inactive: Potency [1] > 11.4 µM | activity change, negative = inhibition [2] 3.21% | activity change, negative = inhibition [3] -4% [at 2.29 µM] | activity change, negative = inhibition [4] 17.3% | Potency [5] > 46 µM | Potency [6] > 9.22 µM | Potency [7] | Potency [8]
